Measured values published in PubChem BioAssay (NCI).
About 83,000 compounds went through this panel and 20% of them were active in at least one assay; those are over-represented in the sample as a whole.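 The endpoint reported here, percent growth, reads 100 for growth as untreated, 0 for no net growth and -100 for all cells dead.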 Unmarked numbers belong to inactive results. Activity calls are given as the source filed them. The calls were made as follows: active = growth percent below 10; inactive = the rest.

How the values were obtained:
Test in all cases: NCI-60 one-dose screen, 48 h (100 = growth as untreated, 0 = no growth, -100 = all killed)
Details in all cases: 10 µM unless noted
[1] = test system: NCI-H23 lung
[2] = test system: NCI-H226 lung
[3] = test system: NCI-H322M lung
[4] = test system: HOP-62 NSCLC
[5] = test system: NCI-H460 lung
[6] = test system: HOP-92 NSCLC
[7] = test system: NCI-H522 lung
[8] = test system: A549/ATCC NSCLC
[9] = test system: 786-0 renal
[10] = test system: COLO 205 colon
[11] = test system: DU-145 prostate
[12] = test system: K-562 leukemia
[13] = test system: MALME-3M melanoma
[14] = test system: MDA-MB-231 breast
[15] = test system: RXF 393 renal
[16] = test system: SF-268 CNS
[17] = test system: SF-295 CNS
[18] = test system: SF-539 CNS
[19] = test system: UACC-257 melanoma
[20] = test system: M14 melanoma

SMILES	growth [1] [%]	growth [2] [%]	growth [3] [%]	growth [4] [%]	growth [5]	growth [6] [%]	growth [7]	growth [8] [%]	growth [9] [%]	growth [10] [%]	growth [11]	growth [12]	growth [13] [%]	growth [14] [%]	growth [15]	growth [16] [%]	growth [17] [%]	growth [18]	growth [19] [%]	growth [20]
Cc1noc(C)c1C(=O)OCc1coc2ccccc2c1=O	71.3	84.9	96.2	87.5	83.8%	27.4	-15.4% (active)	89.5	55.4	66.6	27.8%	36.5%	51.4	61.2	76.5%	79.8	104	68.5%	72.2	69.1%
CC(C)N1CCN(Cc2ccc3c(NNC(=O)c4ccccc4)nc4cc(F)ccc4n23)CC1	28.6	14.5	29.3	24.9	3.96% (active)	49	22.8%	16.2	34.2	17.1	30.8%	15.7%	25	43.1	37.7%	24.1	16.5	10.5%	12.4	6.58% (active)
CC(=O)N(N=Nc1ccccc1)c1cccc2ccccc12	86.9	92.5	94.3	90.5	55.7%	96.5	75.1%	97.4	97.6	91.9	9.87% (active)	89.5%	128	78.2	89.6%	92.8	68.2	111%	103	90.9%
CN1C(=O)/C(=C/c2ccc(C(=O)Nc3ncc(Cc4ccc(Cl)cc4)s3)cc2)SC1=S	65.7	71.5	56	49.7	21.1%	51.6	36.4%	48.5	47.5	80.3	47.1%	38.4%	50.9	58	48.3%	56.8	33	47.3%	67.1	16.3%
O=C(CSc1nnc2n1S(=O)(=O)c1ccccc1N2c1ccccc1)Nc1nc2ccc(F)cc2s1	80.3	93.2	113	82.3	106%	88	87.2%	93.3	96.2	106	114%	98.5%	87.4	98.9	87.1%	97.2	91.5	102%	111	96.5%
N#CC1=C(N)Oc2c(sc3c(F)cccc23)C1c1ccc(F)cc1 (stereo not given)	38.9	36.5	49.3	35.1	11.6%	44.5	-3.69% (active)	25.7	19.8	13	16.6%	11.1%	56.3	39.6	-16.5% (active)	54.4	14.6	-14.3% (active)	60.5	0.877% (active)
COc1cc(OC)c2sc(-c3ccc(-n4cncc4-c4ccc(OC)c(OC)c4)cc3)nc2c1	66.1	66.7	92.3	83.2	23.3%	39.4	50.5%	45.6	74.5	48.3	-4.76% (active)	65.5%	73.1	68	12.1%	60.5	48.8	66.5%	71.5	67.6%
CCS/C(Nc1ccccc1)=C(\C#N)C(=O)N/N=C/c1ccc(Cl)cc1Cl	41.3	37.7	70.9	36.7	8.05% (active)	29.2	1.02% (active)	38.3	31.8	28.4	20%	7.35% (active)	38.1	39	2.63% (active)	34	17	4.25% (active)	51.9	21%
